# Assay outcomes deposited in PubChem by National Center for Advancing Translational Sciences (NCATS).
# Pf growth 96h: P. falciparum growth inhibition at 96 hour, primary screen for plastid delayed-death inhibitors | AID 504834 | P. falciparum luciferase reporter growth, 96 h | Potency, µM (top dose mostly 28.7 µM), inactives show at the top dose activity change, negative = inhibition, usual class: inhibitors | hit rate 6.9% among 320,000; also: potency is read from the fitted curve at half-maximal effect; % is scaled to controls: 0 for no effect and ±100 for the full control effect
#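 Two-generation exposure (96 h) targets delayed-death phenotype. Reporter parasites carrying integrated firefly luciferase, in red cells at 2% hematocrit and 0.05% parasitemia final, kept at 37 C, 5% CO2; luminescence loss indicates inhibition.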
# NS1 function inh: blocks influenza NS1 protein function; hit rate 0.4% among 270,000; Potency, µM (series often up to 46.1 µM), for the others: top-dose activity, positive = more growth; calls by dose curve; also: potency is read from the fitted curve at half-maximal effect; actives are rising curves; nearly all actives have a fitted effect of over 50% in size
#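 Growth recovery, yeast-based: influenza A NS1 expressed in S. cerevisiae causes slow growth, and suppressors are detected by OD600. The parent strain without NS1 is used as positive control.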
# Pf growth 48h: P. falciparum growth inhibition at 48 hours (one generation); P. falciparum luciferase growth in erythrocytes, 48 h; Potency, µM (top dose mostly 28.7 µM), for inactives: top-dose activity change, negative = inhibition, actives largely listed as inhibitors; hit rate 5.9% among 310,000; AID 504832; also: potency is read from the fitted curve at half-maximal effect; % is scaled to controls: 0 for no effect and ±100 for the full control effect
#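 Luciferase-expressing parasites in RBCs, 2% Hct / 0.1% parasitemia final; RPMI 1640 + 0.5% Albumax; 37 C, 5% CO2, one generation; luminescence read-out, lower signal = inhibition.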
# CHX counter: counter-screen for Shiga toxin inhibitors: cycloheximide protein synthesis inhibition; cell reporter, cycloheximide protein synthesis inhibition counterscreen; max response, %; hit rate 12% among 300,000; AID 2314; in the data active = max response mostly above about 13%, no sharp cut-off; inactive = mostly below about 14%; also: read at 38.3 µM for the half of the compounds with a filed dose; 0% is about no effect
# SARS PLpro yeast: inhibitors of SARS-CoV papain-like protease in yeast | S. cerevisiae expressing SARS-CoV PLpro, growth rescue | Potency, µM (titrated, usually from 32.9 µM), for inactives: at the highest dose activity, positive = growth rescue, usual class: activators | hit rate 0.19% among 330,000 | AID 485353; calls by dose curve; also: potency is read from the fitted curve at half-maximal effect; 0% is about no effect; nearly all actives have a fitted effect of over 55% in size
# Shiga inhibitor: Shiga toxin inhibition; Vero cells, Shiga toxin protein synthesis inhibition reporter; inhibition, % at 38.7 µM; hit rate 9.2% among 290,000; in the data active = inhibition mostly above about 28%, no sharp cut-off; inactive = mostly below about 43%; also: 0% is about no effect
# * marks the source's active call; other numbers are inactive results; i = inactive; ? = inconclusive; / = no result given; + = active, no number; [ ] = another dose, or the depositor's remark. An excerpt weighted towards active compounds, which were near 21% of everything screened. Unless noted, calls follow the shape of the dose curve; as a rule, active = well fitted inhibition curve with a large enough effect; inconclusive = small, poorly fitted or top-dose-only effect, or another doubt; inactive = no such curve, though single readings can be large or run the other way.
SMILES,Pf growth 96h,NS1 function inh,Pf growth 48h,CHX counter,SARS PLpro yeast,Shiga inhibitor
COc1ccc2[nH]c(C(=O)O)c(CCN3C(=O)c4ccc(C(=O)O)cc4C3=O)c2c1,38%,1%,50%,17*,0%,24
Cc1ccc(OCC(=O)N2CCc3ccccc3C2)c(C)c1,-1%,-59%,6%,11*,-9%,33
COc1ccccc1C(=O)ON=C1c2ccccc2-c2ccccc21,1.7µM*,-18%,3%,19*,-8%,29
Cc1cc(C)c2nc(Cl)c(CN(Cc3ccco3)C(=O)Nc3ccccc3C)cc2c1,?,?,12µM*,10,-17%,14
CSc1cccc(-n2cc(-c3ccc4c(c3)OCO4)[nH]c2=O)c1,?,6%,43%,29*,1%,83*
O=C(CSc1nnc(-c2cnccn2)n1Cc1ccco1)c1ccc2ccccc2c1,10µM*,-17%,13%,-5,0%,-37
C=CCn1c(CNC(=O)c2ccco2)nnc1SCC(=O)c1ccccc1,i,3%,39%[5.75 µM],12*,0%,24
CCCCNC(=O)Nc1ccccc1Br,-2%,-23%,16%,18,-1%,13
CC(C)NC(=O)C1CCN(c2ccc(S(=O)(=O)N3CCOCC3)cc2Cl)CC1,?,-6%,-21%,-5,-1%,-5
Cc1ccc(NC(=O)CO/N=C(\N)c2ccccc2)cc1C,/,/,/,/,-29%,/
COc1ccc2[nH]c3c(c2c1)CCNC3C (stereo not drawn),9.3µM*,-4%,4%,-1,?,-5
Cc1ccc(S(=O)(=O)N(C)c2cccc3cccnc23)cc1,/,/,/,-1,/,-5
Cc1ccc(S(=O)(=O)Nc2ccccc2CNc2ccc(Br)cn2)cc1,10%,2%,12µM*,7,-18%,8
Cc1ccc(NC(=O)CCSc2ccccn2)cc1,237%,-7%,198%,59*,5%,+
COc1cccc(CNC(=O)C2CC(=O)N(c3ccc4c(c3)OCCO4)C2)c1 (stereo not drawn),-11%,/,12%,/,3%,/
Cc1ccc(C(C[N+](=O)[O-])Sc2ccc(N)cc2)cc1 (stereo not drawn),12µM*,-45%,?,8,-4%,11
O=C(CSc1ccccc1)Nc1ccc(C(=O)Nc2ccc(O)cc2)cc1,21%,/,5%,19,-2%,2
CCN(CC)S(=O)(=O)c1ccc(Cl)c(C(=O)Oc2cccnc2)c1,7%,-2%,74%,-3,10%,57
C=CCn1c(O)c2ccc(C(=O)N=NC(=O)c3ccc(F)cc3)cc2c1O,11%,/,8%,/,-23%,/
CS(=O)(=O)Nc1ccccc1C(=O)OCC(=O)N1CCC(c2ccccc2)=N1,-20%,/,-11%,/,9%,/
COc1cccc(-c2nc(CS(=O)(=O)CC(=O)NCCCN3CCc4ccccc4C3)c(C)o2)c1,14%,?,?,-3,-1%,-15
Cc1nc(NCc2ccccn2)c2ccccc2n1,36%,2%,13%,8,2%,-1
Oc1c(Cl)cc(Cl)cc1C1=NNC(c2ccc(Cl)cc2)C1 (stereo not drawn),-100%,/,-7%,31*,-6%,73*
O=C(CC1CCC1)NC(c1ccccc1)c1ccccc1,21%,2%,?,1,-2%,-3
O=C(COc1cccc2cccnc12)Nc1nccs1,58%,?,127%,33*,6%,53*
SMILES,Pf growth 96h,NS1 function inh,Pf growth 48h,CHX counter,SARS PLpro yeast,Shiga inhibitor
O=C(Cc1ccc(S(=O)(=O)N2CCCCC2)s1)Nc1ccc(F)cc1F,13µM*,29%,-26%,-2,5%,10
COc1ccc(OC)c(NC(=O)CCCSc2ccccc2)c1,11%,-14%,?,5,-27%,47
Cc1ccc(C(=O)OCC(=O)NC2CCCC2)cc1C,40%,-4%,41%,22*,-1%,54*
CC(=O)N1CCN(c2ccc(NC(=O)c3ccc([N+](=O)[O-])o3)cc2Cl)CC1,5.2µM*,-15%,?,25*,-17%,50*
O=C(c1cc(COc2cccc(C(F)(F)F)c2)on1)N1CCC(c2ccncc2)CC1,?,-2%,6%,-4,-4%,-16
O=C(Nc1nccs1)c1ncc(Cl)c(Cl)c1Cl,-16%,-5%,-23%,42*,-1%,66*
CCCCS(=O)CC(CS(=O)CCCC)OC(=O)c1ccccc1 (stereo not drawn),6.6µM*,-3%,3%,-2,2%,-22
CN=c1sc(C(=O)Nc2cccc(Cl)c2)cc(=O)n1C,-7%,-13%,14%,-2,1%,-17
CC1CCCCC1NC(=O)CCCCn1c(=O)[nH]c2ccsc2c1=O (stereo not drawn),-3%,9%,-14%,-6,5%,-12
O=C(NCCCn1ccnc1)c1cn(-c2ccccc2)nc1-c1ccccc1,-3%,-8%,0%,12,/,22
Cc1ccc(-c2nc(Nc3cccc(C)c3)sc2CC(=O)O)cc1,-1%,0%,50%,27*,-2%,55*
Cc1c(C(=O)O)sc2nc(/C=C/c3ccccc3OC(F)F)[nH]c(=O)c12,13µM*,-14%,-17%,-9,2%,-9
O=C(CCc1nnc(Cc2ccc(-c3ccccc3)cc2)o1)N1CCCC1,9.3µM*,-1%,?,-3,0%,-17
Cc1cccc(N=C2NC(=O)/C(=C/c3cccs3)S2)c1,-17%,19%,-22%,34*,-6%,+
CC1(c2ccc3noc(-c4ccccc4)c3c2)OCCO1,/,-1%,-29%,-1,-1%,30
Cc1cc(N/C=C/C(=O)c2ccc(Br)cc2)no1,-14%,-2%,106%,16*,0%,49*
Cc1cc2c(s1)c1cnn(Cc3ccc(C)c(F)c3F)c(=O)c1n2C,/,/,/,-7,/,-5
Cc1cccnc1NC(=O)C(C)N1C(=O)c2ccccc2C1=O (stereo not drawn),13%,1%,14%,4,5%,5
COc1ccc2c(c1)C(=O)N(Cc1ccccc1)C(=O)C2(C)C,?,-14%,?,-3,-3%,2
COc1ccc2sc(-c3ccccc3OC)c(-c3ccc(O)cc3)c2c1,2.3µM*,/,?,/,-1%,/
CCc1ccc(OCCNC(=O)c2ccco2)cc1,37%,-29%,-28%,34*,-7%,52*
O=C(NC1CCCCC1)c1cc2cc(Br)ccc2o1,-25%,4%,58%,58*,-6%,76*
COc1cc(/C=C(\C#N)c2nc3ccccc3s2)cc([N+](=O)[O-])c1O,9.3µM*,/,20%,1,-4%,-3
Cc1cc(=O)oc(C)c1C(=O)Nc1ccc2ncccc2c1,/,3%,9.3µM*,0,2%,-9
O=C(COc1ccc(Cl)cc1Cl)Nc1ccc(C(=O)Nc2ccccc2C(=O)O)cc1,?,?,15%,35*,3%,45
C/C(CC(=O)N1CCN(C=O)CC1)=N\NC(=O)c1cc2ccccc2cc1O,-9%,23%,-10%,2,14µM*,5
Cc1c(C)n(C(=O)CSc2nc3ccccc3[nH]2)c2ccccc12,-10%,-2%,/,-5,5%,-2
N#CC1=C(SCC(=O)NC2CC2)NC(=O)C(C#N)C12CCCCC2 (stereo not drawn),/,-1%,11%,-1,7%,10
